JMJD2A Tudor = qHTS Assay for Inhibitors of JMJD2A-Tudor Domain. 390,000 tested, 4.4% active. Potency, µM (highest dose often 114 µM), for the others: at the top dose activity change, negative = inhibition, most hits filed as inhibitors. AlphaScreen JMJD2A-Tudor / H3K4me3 peptide binding. AID 504339, 2011; also: potency is read from the fitted curve at half-maximal effect; % is scaled to controls: 0 for no effect and ±100 for the full control effect; nearly all actives have a fitted effect of over 50% in size
BAZ2B block = qHTS Assay for Inhibitors of BAZ2B; AlphaScreen BAZ2B-H3K14Ac peptide displacement; Potency, µM (highest dose often 114 µM), for inactives: at the highest dose activity change, negative = inhibition, hits mostly inhibitors; 360,000 tested, 4.4% active; AID 504333, 2011; also: potency is read from the fitted curve at half-maximal effect; % is scaled to controls: 0 for no effect and ±100 for the full control effect; nearly all actives have a fitted effect of over 60% in size
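Inhibition is scored as reduced AlphaScreen emission. The BAZ2B/b-H3(5-23)K14Ac complex (50 nM each) in PBS pH 7.4, 0.01% Tween-20 meets compound (up to 110 uM) for 30 min at RT before bead addition.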
HP1b chromo inh = HTS for Inhibitors of HP1-beta Chromodomain Interactions with Methylated Histone Tails; Chromobox protein homolog 1 (Homo sapiens), P83916; AlphaScreen HP1-beta / biotin-H3K9me3 peptide binding; Potency, µM (highest dose often 114 µM), inactives show at the top dose activity change, negative = inhibition, hits mostly inhibitors; 390,000 tested, 0.56% active; AID 540317, 2011; also: potency is read from the fitted curve at half-maximal effect; nearly all actives have a fitted effect of over 70% in size
Target sequence (P83916 whole entry, looked up): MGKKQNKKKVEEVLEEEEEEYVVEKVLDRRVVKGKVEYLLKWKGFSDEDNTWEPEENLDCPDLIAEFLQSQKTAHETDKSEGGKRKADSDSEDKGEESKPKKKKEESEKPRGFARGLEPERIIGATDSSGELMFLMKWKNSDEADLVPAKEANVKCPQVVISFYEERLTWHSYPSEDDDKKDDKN
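Compound inhibition of the preformed complex between 50 nM HP1-beta and 50 nM biotinylated H3K9me3 peptide was read by AlphaScreen. Buffer was PBS pH 7.4 with 0.01% Tween-20. Incubations ran 30 min at room temperature, with 10 ug/mL donor/acceptor beads.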
PI5P4Ka inh = qHTS for Inhibitors of phosphatidylinositol 5-phosphate 4-kinase (PI5P4K); 330,000 tested, 1.2% active; max response, %; Phosphatidylinositol 5-phosphate 4-kinase type-2 alpha (Homo sapiens), P48426; PI5P4Kalpha enzyme, ADP-Glo luminescence, 60 min; active compounds read low; active = max response of -50% or lower; inconclusive = between -30% and -50%; inactive = -30% or higher; also: value at the top dose of about 77 µM; % is scaled to controls: 0 for no effect and ±100 for the full control effect
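Human PI5P4Kalpha with substrate in 0.038 M HEPES pH 7.4, 0.28 mM EGTA, 0.1% CHAPS, 5% DMSO; reaction started with 5 microM ATP (final), 60 min at room temperature. ADP formed read by ADP-Glo luminescence.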
GCN5L2 inh = qHTS Assay for Inhibitors of GCN5L2; Histone acetyltransferase KAT2A (Homo sapiens), Q92830; 390,000 tested, 0.21% active; Potency, µM (doses to about 58.9 µM), without a hit: at the top dose activity change, negative = inhibition, most hits filed as inhibitors; GCN5L2 HAT assay, ThioGlo1 CoA-SH fluorescence; AID 504327, 2011; also: potency is read from the fitted curve at half-maximal effect; % is scaled to controls: 0 for no effect and ±100 for the full control effect
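Free CoA generated was detected with ThioGlo1 (50uM) fluorescence at Ex340nm/Em540nm, read immediately and after 20 min at room temperature. Enzyme, 20 nM in HEPES pH 7.5 buffer, saw compounds 15 min before adding 75uM H3(1-25) peptide and 70uM acetyl-CoA.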
PLK1 PBD inh = qHTS for Inhibitors of PLK1-PDB (polo-like kinase 1 - polo-box domain): Primary Screen | Serine/threonine-protein kinase PLK1 (Homo sapiens), P53350 | 360,000 tested, 2.8% active | Potency, µM, for the others: max response, negative = inhibition, hits mostly inhibitors | Plk1 PBD binding of FITC phosphopeptide, fluorescence polarization; also: potency is read from the fitted curve at half-maximal effect; series mostly up to about 57 µM; % is scaled to controls: 0 for no effect and ±100 for the full control effect; nearly all actives have a fitted effect of over 65% in size
Target sequence (P53350 whole entry, looked up, the tested form may be a part): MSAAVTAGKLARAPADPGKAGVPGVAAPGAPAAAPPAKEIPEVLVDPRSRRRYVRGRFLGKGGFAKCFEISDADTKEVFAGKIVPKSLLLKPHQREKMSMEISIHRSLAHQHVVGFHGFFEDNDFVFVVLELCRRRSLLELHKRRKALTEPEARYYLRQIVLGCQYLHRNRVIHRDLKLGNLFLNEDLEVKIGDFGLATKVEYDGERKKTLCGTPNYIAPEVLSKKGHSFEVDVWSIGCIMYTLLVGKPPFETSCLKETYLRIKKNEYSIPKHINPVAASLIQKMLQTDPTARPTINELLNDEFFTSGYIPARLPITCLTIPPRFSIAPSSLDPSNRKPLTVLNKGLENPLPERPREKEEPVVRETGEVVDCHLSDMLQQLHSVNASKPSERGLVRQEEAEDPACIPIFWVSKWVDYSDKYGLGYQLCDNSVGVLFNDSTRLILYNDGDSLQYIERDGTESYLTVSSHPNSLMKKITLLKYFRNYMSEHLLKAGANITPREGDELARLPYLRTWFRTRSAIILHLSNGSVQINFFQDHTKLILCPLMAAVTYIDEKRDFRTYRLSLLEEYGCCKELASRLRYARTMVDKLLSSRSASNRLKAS
* marks the source's active call; other numbers are inactive results; ? = inconclusive; / = no result given; ! = a repeat was not active; [ ] = dose if it differs, or a comment. The list is not random: actives were taken first. Their share in the collection is about 7%. Unless noted, calls follow the shape of the dose curve; as a rule, active = well fitted curve in the direction sought with a large enough effect; inconclusive = small, poorly fitted or top-dose-only effect, or another doubt; inactive = no such curve, though single readings can be large; an effect the other way counts as inactive or inconclusive.

SMILES	JMJD2A Tudor	BAZ2B block	HP1b chromo inh	PI5P4Ka inh	GCN5L2 inh	PLK1 PBD inh
CCN1C(=NCCOC)N[C@@H](c2cccs2)C(C(=O)OC)=C1C	?	-12.9%	24.5%	-0.8	0.7%	10.1%
O=C(c1ccccc1)n1nnc2ccccc21	-3.4%	8.0%	41.3%	9.4	/	5.97µM*
CCC1CN(C(=O)Nc2ccccc2F)c2cc(C)ccc2O1 (stereo not drawn)	36.5%	32.3%	73.5%	/	-14.8%	/
CC(C)(C)C(=O)NCC12C=CC(O1)C1C(=O)N(c3ccccc3)C(=O)C12 (stereo not drawn)	56.2µM*	-2.5%	?	/	-12.3%	-16.1%
COc1ccc(-c2nc(-c3ccccc3)c(-c3cc([N+](=O)[O-])ccc3C)[nH]2)cc1OC	-17.8%[11.4 µM]	44.7µM*	?	3.8	-7.4%	-19.8%
Cc1c(C(=O)Oc2cc(N)n(S(C)(=O)=O)n2)cccc1[N+](=O)[O-]	-21.7%	?	8.1%	-17.8	?	11.9µM*
Cc1cc(NC(=O)Nc2nnc(N(C)C3CCCCC3)s2)ccc1Br	-13.6%	50.1µM*	11.9%	/	-8.1%	/
O=C(COC(=O)/C=C/c1cc(Br)ccc1F)Nc1ccc2[nH]c(=O)[nH]c2c1	-6.2%	0.1%	19.6%	-16.2	-4.9%	5.3%
O=c1c(-c2ccnn2-c2ccc(F)cc2)cnc2n1CCS2	-6.9%	1.5%	39.6%	-2.3	3.9%	-5.5%
COc1cccc(C2/C(=C(\O)c3ccc4c(c3)OCCO4)C(=O)C(=O)N2CCCn2ccnc2)c1 (stereo not drawn)	63.1µM*	56.2µM*	20.4%	-8.3	-4.8%	26.7µM*
Cc1ccc(S(=O)(=O)N2CCN(C)CC2)cc1[N+](=O)[O-]	-17.3%	-6.1%	21.6%	/	2.2%	-6.2%
Cc1cccc(NC2=Nc3ccccc3N3C2=Nc2c(c(C)nn2-c2ccccc2)C3c2ccc(O)c(O)c2)c1 (stereo not drawn)	-15.9%	3.0%[57.1 µM]	50.1%	-92.3*	-4.4%	-1.5%
Cc1ccc(C)c(NC(=O)CCC(=O)NN=C2CCCC2)c1	3.4%	-12.7%	51.7%	-5.7	-3.0%	-2.9%
COc1ccc(CCN2CC(C(=O)NCC(c3ccccc3)N(C)C)CC2=O)cc1OC (stereo not drawn)	-7.6%	/	8.4%	-0.6	-3.9%	-11.3%
CCC(=O)NS(=O)(=O)c1cccnc1Nc1ccc(Cl)cc1	-8.2%	-5.9%	36.2%	-18.3	-0.2%	-8.3%
O=C(NNc1cccc(Cl)n1)c1ccccc1CC[N+](=O)[O-]	22.4µM*	2.1%	-14.3%	-78.1*	-6.5%	?
COC(=O)c1cc2sc(C)cc2n1CC(=O)Nc1ccc(C)cc1Cl	-18.9%	0.5%	19.3%	/	0.2%	/
COc1ccc2c(c1)-c1ccccc1S(=O)(=O)N2C(C)=O	0.0%	0.9%	55.2%	/	-1.4%	26.7µM*
CCc1ccc(NC(=O)CS(=O)CC(=O)Nc2ccc(N3CCOCC3)cc2)cc1 (stereo not drawn)	39.8µM*	79.4µM*	4.1%	-0.2	-28.8%	-12.9%
O=C(O)C1OC1(c1ccccc1Cl)c1ccccc1Cl (stereo not drawn)	-18.1%	/	-1.3%	0.7	/	-8.9%
Nc1no[n+]([O-])c1-c1ccccc1	6.4%	-3.9%	35.9%	-3.1	2.1%	-3.1%
COc1ccc(NC(=O)CC(C)CC(=O)NCc2ccccc2)c(OC)c1 (stereo not drawn)	-12.5%	0.6%	29.4%	6.6	-12.1%	-4.9%
O=C(N/N=C/c1ccc2c(c1)OCO2)c1cc(-c2ccc(F)cc2)nc2ccccc12	-11.4%	0.3%	27.7%	4.6	-12.7%	-6.3%
CCCOc1ccccc1C(=O)N(Cc1ccc(C)o1)C1CCS(=O)(=O)C1 (stereo not drawn)	-6.5%	-17.7%[57.1 µM]	26.8%	0.3	2.2%	-0.1%
CCC12CN3CC(C)(CN(C1)C3c1c(C)[nH]c3ccccc13)C2=O (stereo not drawn)	?	-22.9%	16.1%	/	-9.8%	/
SMILES	JMJD2A Tudor	BAZ2B block	HP1b chromo inh	PI5P4Ka inh	GCN5L2 inh	PLK1 PBD inh
CCOC(=O)Cn1c(=O)cc(-c2ccccc2)c2c(C)nn(C)c21	46.3%	78.3%	2.3%	/	-17.8%	/
Cc1cc(O)c(NC(=O)c2ccc(Br)o2)cc1C	-26.1%	50.1µM*	2.3%	-4.3	-4.6%	3.4%
CCc1ccc(S(=O)(=O)c2cnc3ccc(OC)cc3c2N2CCCC(C)C2)cc1 (stereo not drawn)	-8.0%	-11.9%	24.2%	/	-11.6%	/
CN(C(=O)COC(=O)c1c2c(nc3ccccc13)CCCC2)c1c(N)n(Cc2ccccc2)c(=O)[nH]c1=O	-12.2%	-1.1%	9.6%	8.1	-5.1%	6.4%
COc1ccc2c(=O)c3c(=O)n(-c4ccc(C)cc4)c(-c4ccccc4)nc3oc2c1	/	-3.4%	/	/	?	/
NC(=O)CSc1nc2c(c(=O)n1-c1ccccc1)C1(CCCCC1)Cc1ccccc1-2	-29.9%	?	0.7%[57 µM]	2.9	1.4%	-16.3%
COC(=O)C1=C(C)N(c2cccc(C)c2)C(=O)/C1=C\c1cccs1	?	10µM*	?	10.5	-19.2%	-11.5%
COc1ccc(NC(=O)C(Cc2ccccc2)n2cccc2)c(OC)c1 (stereo not drawn)	-26.3%	35.5µM*!	-4.4%[57 µM]	4.2	-8.5%	4.9%
O=C1Nc2ccccc2Nc2ccccc21	50.1µM*	?	5.2%	8.0	27.2%	-1.7%
S=C(Nc1ccc(CN2CCCCC2)cc1)Nc1cccc(Cl)c1Cl	?	-24.9%	22.4%	2.9	-0.6%	?
Oc1ccc(-c2csc(-c3ccccc3)n2)cc1O	39.8µM*	56.2µM*	?	/	-15.2%	-1.5%
O=C(NCc1ccccc1)C(c1cccs1)N(C(=O)c1csnn1)C1CC1 (stereo not drawn)	-4.6%	-7.7%	22.9%	5.9	-9.6%	0.5%
Cc1ccc(C2c3cccn3CCN2S(=O)(=O)c2ccc([N+](=O)[O-])cc2)cc1 (stereo not drawn)	?	7.08µM*	?	/	-1.6%	/
O=C(O)C1CCCCC1C(=O)Nc1ccc(S(=O)(=O)N2CCOCC2)cc1 (stereo not drawn)	56.2µM*	/	-16.5%[57 µM]	-1.1	/	-11.8%
C=CCN=c1sc(C(=O)OC)cc(=O)n1CC=C	?	-25.1%	-15.0%	/	0.8%	29.9µM*
CC1(C)N=C(N)N=C(N)N1c1ccc(CCCCc2ccccc2)cc1	/	/	/	-4.9	/	5.4%
COc1ccc(Nc2ccc(C(F)(F)F)cc2[N+](=O)[O-])cn1	56.2µM*	39.8µM*	?	2.3	-10.3%	3.1%
CC(=O)c1c(C)oc2ccc(NS(=O)(=O)c3ccc(O)c(C(=O)O)c3)cc12	?	-31.8%	5.9%	-20.7	-8.0%	-16.8%
